# High-throughput results as filed in PubChem.
# Sampled rows, rich in hits. Any-hit rate of the full collection: about 21%.
# DRD3 agonist – activates the human D3 dopamine receptor. D3R DiscoveRx beta-arrestin cells, luminescence, 90 min. max activation, %. P35462. 0.58% of 410,000 active; in the data active = max activation above about 30%; note: 0% is about no effect
#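 Cells at 1500/well, incubated overnight, then treated with pinned compounds (dopamine as control) for 90 min at 37 degrees C. DiscoveRx reagent added for 30 - 60 minutes at room temperature; luminescence read.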
# DT40 TDP1 no CPT – qHTS for Inhibitors of human tyrosyl-DNA phosphodiesterase 1 (TDP1): qHTS in cells in absence of CPT; DT40 Tdp1-/- hTDP1 cells, no CPT, ATP luminescence, 48 h; Potency, µM (doses to about 46.2 µM), without a hit: at the highest dose activity change, negative = growth inhibition, hits mostly inhibitors; 15% of 420,000 active; AID 686978, 2013; note: potency is the fitted concentration of half-maximal effect; % is set by controls: 0 for no effect and ±100 for the full control effect; nearly all actives have a fitted effect of over 55% in size
#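 A cellular qHTS used chicken DT40 cells lacking endogenous Tdp1 but carrying stably transfected human TDP1. Compounds were applied without camptothecin, and cell growth kinetics were judged by ATP-dependent luminescence after ≥48 hr.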
# DRD3 antagonist – antagonists of human D3 dopamine receptor; P35462; D3R cells, DiscoveRx beta-arrestin luminescence, antagonist mode; active compounds read low; max response, negative = inhibition, %; 2.5% of 360,000 active; AID 652054; in the data active = max response below about -50%; inconclusive = no clear call, values can overlap the other calls; note: % is set by controls: 0 for no effect and ±100 for the full control effect
#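 Cells expressing the human receptor were seeded at 1500 cells/well, incubated overnight at 37 degrees C in 5% CO2, then exposed to library compounds with dopamine controls for 90 minutes at 37 degrees C before luminescent detection.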
# TDP1 cell CPT – DT40-hTDP1 cell growth loss with CPT. chicken DT40 Tdp1-/-;hTDP1 cells + 20 nM CPT, ATP luminescence, 48 h. Potency, µM (top dose mostly 46.2 µM), for inactives: at the top dose activity change, negative = growth inhibition, most hits filed as inhibitors. 12% of 420,000 active. AID 686979; note: potency is the fitted concentration of half-maximal effect; % is set by controls: 0 for no effect and ±100 for the full control effect; nearly all actives have a fitted effect of over 55% in size
#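 Chicken DT40 Tdp1-/- cells stably complemented with human TDP1 were seeded at 400 cells/well in medium containing 20 nM camptothecin, exposed to pin-transferred compounds, and grown at 37 °C for at least 48 hr. Viability was read as ATP luminescence.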
# IL-1B inflam inh – blocks inflammasome-driven IL-1 beta release | THP-1 LPS/ATP IL-1B secretion, AlphaLISA, 16 h; active compounds read low | activity change, % at 57.5 µM | 4.7% of 360,000 active; in the data active = activity change below about -50%; inconclusive = mostly about -30% to -49%; note: % is set by controls: 0 for no effect and ±100 for the full control effect
#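 Secreted IL-1B measured by AlphaLISA bead assay after 16 h compound exposure of THP-1 cells; compounds (final up to 57.5 uM) added 1 h before LPS (250 ng/mL) and ATP (1.25 mM) stimulation; lower signal means less secretion.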
# ClpP mod – qHTS Assay for Activators of ClpP; purified B. subtilis ClpP, FRET peptide cleavage, 20 min; 1.9% of 340,000 active; Potency, µM (doses to about 57.5 µM), without a hit: at the highest dose activity change, negative = active; active = well fitted falling curve with a large enough effect; inconclusive = small, poorly fitted or top-dose-only effect; inactive = no such curve, though single readings can be large or run the other way; note: potency is the fitted concentration of half-maximal effect; the source files actives as falling curves though it sought activators and does not explain the sign; nearly all actives have a fitted effect of over 65% in size
# Target sequence (P80244 whole entry, looked up): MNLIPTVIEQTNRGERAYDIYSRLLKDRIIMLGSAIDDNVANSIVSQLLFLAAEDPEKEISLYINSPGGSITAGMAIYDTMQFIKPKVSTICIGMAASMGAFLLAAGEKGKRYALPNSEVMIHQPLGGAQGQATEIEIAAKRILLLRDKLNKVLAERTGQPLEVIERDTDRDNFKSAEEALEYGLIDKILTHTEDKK
#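 Buffer: 100 mM Tris/HCl pH8, 100 mM KCl, 0.05% low protease BSA, 2.5% glycerol, 0.01% Tween-20. ClpP 10 microg/mL final; 20 min RT; delta FRET normalized to ADEP and DMSO controls.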
# Starred values were filed as active, the others as inactive; ? = inconclusive; . = no result shown; [ ] = remark or other dose. Unless noted, calls come from the whole dose curve; as a rule, active = well fitted inhibition curve with a large enough effect; inconclusive = small, poorly fitted or top-dose-only effect; inactive = flat fitted curve, though single readings scatter.
SMILES,DRD3 agonist,DT40 TDP1 no CPT,DRD3 antagonist,TDP1 cell CPT,IL-1B inflam inh,ClpP mod
CCCCC(c1nnnn1CCOC)N1CCN(Cc2ccccc2)CC1 (centres undefined),-1,-21%,-80*,3%,4,1%
Cc1cc2c(n1-c1ccc(C(=O)NCCc3ccc(Cl)cc3)cc1)CCCC2,-10,26µM*,.,?,.,-3%
CCOc1ccc(S(=O)(=O)N(CCO)CCO)cc1-c1nc2c(C(C)(C)C)nn(C)c2c(=O)[nH]1,1,18µM*,0,?,?,-4%
CC/C(=C\c1ccc(N(C)C)cc1)c1ccncc1,7,?,1,23µM*,-64*,-3%
COc1ccccc1CCNS(=O)(=O)c1cc2c3c(c1)CCN3C(=O)CC2,-3,-23%,12,-5%,14,1%
CC(=O)Nc1ccc(NC(=O)c2nc(SCc3ccccc3C)ncc2Cl)cc1,-7,-9%,.,-29%,.,-1%
N#C/C(=C\c1cccnc1)C(=O)Nc1ccccc1[N+](=O)[O-],1,-19%,1,?,43,0%
CN1CCN(c2nc(-c3ccccn3)nc3ccccc23)CC1,4,?,-51*,?,-7,0%
O=C(CCS(=O)(=O)Cc1ccccc1F)NCCc1ccc(Cl)cc1,2,?,7,-5%,15,-1%
O=C(Nc1ccccc1C(F)(F)F)c1ccc2oc(=O)c(S(=O)(=O)c3ccc(F)cc3)cc2c1,-8,-23%,.,-24%,.,-9%
Cc1ccn2c(Nc3ccc4c(c3)OCO4)c(-c3ccc(N(C)C)cc3)nc2c1,-3,?,.,13µM*,.,4%
O=C(CCl)Nc1ccccc1Sc1ccccc1,-6,?,?,?,?,-3%
O=C(Nc1nc(-c2ccccc2)cs1)c1ccco1,-9,?,10,?,-59*,.
NC(=O)c1nsc(C(=O)N(Cc2cccnc2)C(C(=O)NCc2ccc(F)cc2)c2ccc(F)cc2)c1N (centres undefined),0,-25%,-1,-28%,-55*,.
O=C(CN1C(=O)NC2(CCCC2)C1=O)Nc1cc(S(=O)(=O)N2CCCCC2)ccc1Cl,6,?,-7,?,-5,2%
COc1ccc(CN2CCOc3ccc(CN4CCCCC4CO)cc3C2)c(OC)c1 (centres undefined),.,?,.,4%[9.04 µM],.,.
CN(C)Cc1csc(NC(=O)Nc2cccc(Cl)c2)n1,-16,18µM*,-26,26µM*,?,0%
CC1(C(=O)NCc2ccccc2)CN(S(C)(=O)=O)CC(=O)N1C1CCN(Cc2ccccc2)CC1 (centres undefined),-12,1%,-22,1%,-26,-1%
CCCNC(=O)c1c2c(nc3ccccc13)C(=O)N(C1CCCCC1)C2,-4,-21%,.,-3%,.,?
CCOC(=O)c1cc(-c2ccccc2)n(CC(=O)NC2CCC(C)CC2)c1C (centres undefined),7,12µM*,.,15µM*,.,2%
COC(=O)c1ccc(C)c(NS(=O)(=O)c2cn(C)nc2C)c1,0,2%,6,-20%,12,-1%
COc1cc(C(=O)N[C@H](C(=O)Nc2nnc(C3CC3)s2)C(C)C)cc(OC)c1OC,-22,-17%,-6,-9%,-20,1%
Cc1cccc(Cn2c(NC3CCCC3)nc3c2c(=O)[nH]c(=O)n3C)c1,-6,23µM*,-22,?,-14,0%
Cc1ccc2[nH]c(=O)c3cc(C(=O)N(CCCOC(C)C)Cc4ccco4)sc3c2c1,3,12µM*,6,23µM*,22,4%
CC1(C)CC(=O)C2=C(C1)OC1=C(C(=O)CC(C)(C)C1)C2c1ccccc1,10,-16%,-14,-19%,-10,0%
